From PubChem BioAssay (Tox21)
Records with an inconclusive call do not appear. Active and inactive are the calls of the source. Unless noted, calls follow the shape of the dose curve; as a rule, active = well fitted curve in the direction sought with a large enough effect in the repeat runs; inconclusive = weak or mixed curves; inactive = no such curve, though single readings can be large; an effect the other way counts as inactive or inconclusive.

Key:
[1] = molecular target: Estrogen receptor beta (Homo sapiens) (UniProt Q92731); experiment: qHTS assay to identify small molecule agonists of the estrogen receptor beta (ER-beta) signaling pathway (AID 1259377; active = well fitted activation curve with a large enough effect in the signal ratio in the repeat runs, not every such curve was filed as active; the % refers to the signal ratio)
How it was run: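 Reporter cells (HEK293T, ER-beta-UAS-bla) receive compounds or DMSO after a 6 hr pre-incubation. They then incubate 16 hr at 37C/5% CO2, and fluorescence from LiveBLAzer B/G substrate is measured after 2 hours at room temperature.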

[2] = molecular target: Estrogen receptor beta (Homo sapiens) (UniProt Q92731); experiment: qHTS assay to identify small molecule antagonists of the estrogen receptor beta (ER-beta) signaling pathway (AID 1259378; active = well fitted inhibition curve with a large enough effect in the signal ratio in the repeat runs, not every such curve was filed as active; the % refers to the signal ratio)
How it was run: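 Antagonist mode: compounds added to beta-lactamase reporter HEK293T ER-beta-UAS cells stimulated with E2 (1nM final), 16 hr at 37C. LiveBLAzer B/G FRET substrate, 2 hours room temperature, fluorescence read-out.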

[3] = qHTS assay to identify small molecule agonists of the androgen receptor (AR) signaling pathway in the presence of an antagonist - cell viability counter screen (AID 1259379);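 also: MDA-kb2 human breast cancer cells carrying an MMTV luciferase reporter; series mostly up to about 92 µM; nearly all actives have a fitted effect of over 25% in size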
How it was run: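 Cells: MDA-kb2 (MMTV-luc, AR and GR elements), 3,000/well, 5 hr settle. Added: nilutamide 3.0uM final, then compounds (15 conc.). Incubation: 16 hr, 37C, no CO2. Read-out: CellTiter-Fluor, 1 hr, fluorescence.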

[4] = qHTS assay to identify small molecule agonists of the estrogen receptor beta (ER-beta) signaling pathway - cell viability counter screen (AID 1259380); also: nearly all actives have a fitted effect of over 30% in size
How it was run: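 HEK293T ER-beta-UAS-bla; 2% CS-FBS; 6 hr pre-plate, 16 hr cpd at 37C/5% CO2; LiveBLAzer read first, then CellTiter-Glo 30 min RT, luminescence.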

[5] = qHTS assay to identify small molecule antagonists of the estrogen receptor beta (ER-beta) signaling pathway - cell viability counter screen (AID 1259382);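 also: HEK293T cells carrying ER-beta-UAS-bla reporter stimulated with estradiol; series mostly up to about 92 µM; nearly all actives have a fitted effect of over 55% in size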
How it was run: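 Cells: ER-beta-UAS-bla HEK293T, 2,000/well, 2% CS-FBS, 6 hr settle. Cpd + E2 (1nM final), 16 hr, 37C/5% CO2. Bla FRET substrate 2 hr RT, then CellTiter-Glo 30 min RT, luminescence.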

[6] = qHTS assay to identify small molecule agonists or antagonists of the thyroid stimulating hormone receptor (TSHR) signaling pathway - wild type cell line counter screen (AID 1259384; calls by dose curve)
How it was run: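 Counter screen in untransfected Hek293: compounds (15-point titration, triplicate) plus phosphodiesterase inhibitor Ro20-1724 added after 18 h plating; 30 min RT. Intracellular cAMP via competitive d2/cryptate immunoassay, 1 h incubation.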

[7] = molecular target: Thyrotropin receptor (Homo sapiens) (UniProt P16473); experiment: qHTS assay to identify small molecule antagonists of the thyroid stimulating hormone receptor (TSHR) signaling pathway (AID 1259385; calls by dose curve; also: nearly all actives have a fitted effect of over 20% in size)
How it was run: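 Antagonist mode: compound-treated TSHR-expressing HEK293 cells were stimulated with 1.5 ng/mL TSH (final) in presence of Ro20-1724 for 30 min at RT. HTRF cAMP detection after 1 h; each compound tested at 15 concentrations, triplicate.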

[8] = qHTS assay to identify small molecule agonists of the estrogen receptor alpha (ER-alpha) signaling pathway in the presence of an antagonist - cell viability counter screen (AID 1259386);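 also: series mostly up to about 92 µM; cells exposed to compounds for 22 h at 37 °C before the viability read; nearly all actives have a fitted effect of over 30% in size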
How it was run: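 VM7Luc4E2, stripped-serum pre-culture 5 d; 24hr plating; +ICI-182,780 10.0nM final; cpds 15 conc, 22hr, 37C/5% CO2; CellTiter-Fluor added at 21hr, fluorescence 1hr later.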

[9] = molecular target: Estrogen receptor (Homo sapiens) (UniProt P03372); experiment: qHTS assay to identify small molecule agonists of the estrogen receptor alpha (ER-alpha) signaling pathway in the presence of an antagonist (AID 1259383; calls by dose curve; also: top concentration of the series differs between compounds; nearly all actives have a fitted effect of over 15% in size)
How it was run: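 VM7Luc4E2, endog. ER-alpha + 4×ERE-luc; charcoal-stripped FBS, phenol red-free, 5 d; 24hr plating; +10.0nM ICI-182,780 (final); cpds 15 conc, 22hr, 37C/5% CO2; ONE-Glo luminescence.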
% is scaled to controls: 0 for no effect and ±100 for the full control effect.

Sequence of Thyrotropin receptor (Homo sapiens) (P16473 whole entry, looked up): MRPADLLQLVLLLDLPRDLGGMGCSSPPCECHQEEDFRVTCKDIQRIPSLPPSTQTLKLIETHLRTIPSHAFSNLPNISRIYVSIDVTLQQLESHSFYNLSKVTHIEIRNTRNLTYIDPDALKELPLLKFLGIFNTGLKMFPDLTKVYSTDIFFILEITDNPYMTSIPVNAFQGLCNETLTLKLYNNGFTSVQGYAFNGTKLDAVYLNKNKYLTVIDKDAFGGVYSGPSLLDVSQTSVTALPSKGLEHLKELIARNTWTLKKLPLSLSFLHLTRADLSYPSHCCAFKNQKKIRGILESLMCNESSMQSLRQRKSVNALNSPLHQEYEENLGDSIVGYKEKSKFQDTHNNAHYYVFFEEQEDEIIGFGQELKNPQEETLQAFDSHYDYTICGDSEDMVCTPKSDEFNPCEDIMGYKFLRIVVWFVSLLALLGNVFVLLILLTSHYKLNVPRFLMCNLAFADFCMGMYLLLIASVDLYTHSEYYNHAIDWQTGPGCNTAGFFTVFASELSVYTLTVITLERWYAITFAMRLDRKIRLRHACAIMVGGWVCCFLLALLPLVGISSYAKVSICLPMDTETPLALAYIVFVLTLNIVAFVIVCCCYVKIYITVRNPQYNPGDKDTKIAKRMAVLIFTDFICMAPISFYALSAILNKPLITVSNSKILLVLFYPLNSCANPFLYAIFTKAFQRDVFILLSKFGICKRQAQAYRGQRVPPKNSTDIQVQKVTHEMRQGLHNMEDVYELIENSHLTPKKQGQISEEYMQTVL
Sequence of Estrogen receptor beta (Homo sapiens) (Q92731 whole entry, looked up): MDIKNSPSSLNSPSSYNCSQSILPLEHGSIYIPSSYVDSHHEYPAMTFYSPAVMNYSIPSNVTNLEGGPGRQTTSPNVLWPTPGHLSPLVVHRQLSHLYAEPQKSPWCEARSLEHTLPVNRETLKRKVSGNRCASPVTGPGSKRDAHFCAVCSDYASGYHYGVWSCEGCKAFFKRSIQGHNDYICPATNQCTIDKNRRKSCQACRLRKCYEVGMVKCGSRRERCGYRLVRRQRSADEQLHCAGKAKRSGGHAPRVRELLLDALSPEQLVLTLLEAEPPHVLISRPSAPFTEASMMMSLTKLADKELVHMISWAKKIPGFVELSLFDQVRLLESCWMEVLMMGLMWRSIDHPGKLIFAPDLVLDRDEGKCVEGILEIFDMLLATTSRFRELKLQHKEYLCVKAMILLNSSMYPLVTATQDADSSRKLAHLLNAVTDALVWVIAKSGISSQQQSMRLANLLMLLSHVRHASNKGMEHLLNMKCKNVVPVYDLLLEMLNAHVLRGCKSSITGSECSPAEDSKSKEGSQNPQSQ
Sequence of Estrogen receptor (Homo sapiens) (P03372 whole entry, looked up): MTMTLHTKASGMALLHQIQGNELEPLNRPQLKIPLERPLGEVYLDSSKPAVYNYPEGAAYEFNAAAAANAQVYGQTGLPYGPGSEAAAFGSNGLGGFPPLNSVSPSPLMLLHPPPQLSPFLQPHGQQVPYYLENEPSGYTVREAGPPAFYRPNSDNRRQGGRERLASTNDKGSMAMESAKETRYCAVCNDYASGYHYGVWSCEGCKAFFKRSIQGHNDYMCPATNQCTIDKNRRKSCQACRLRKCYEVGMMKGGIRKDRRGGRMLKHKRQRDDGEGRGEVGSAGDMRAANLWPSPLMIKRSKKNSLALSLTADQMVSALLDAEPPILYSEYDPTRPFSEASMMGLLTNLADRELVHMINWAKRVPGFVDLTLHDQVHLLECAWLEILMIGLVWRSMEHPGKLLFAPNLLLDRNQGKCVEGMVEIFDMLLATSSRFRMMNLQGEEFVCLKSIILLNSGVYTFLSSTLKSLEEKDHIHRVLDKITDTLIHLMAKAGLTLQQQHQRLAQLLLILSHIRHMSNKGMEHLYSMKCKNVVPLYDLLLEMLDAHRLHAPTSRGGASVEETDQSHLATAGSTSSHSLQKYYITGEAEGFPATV

O=C(O)CCCc1c[nH]c2ccccc12
inactive: Potency [1] | Potency [2] | Potency [3] | Potency [4] | Potency [5] | Potency [6] | Potency [7]

CC(=O)OC(C)C[N+](C)(C)C (configuration not stated)
inactive: Potency [1] | Potency [2] | Potency [3] | Potency [4] | Potency [5] | Potency [6] | Potency [7]

CC(C)c1ccc(C#N)cc1
inactive: Potency [1] | Potency [2] | Potency [3] | Potency [4] | Potency [5] | Potency [6] | Potency [7] | Potency [8]

Cc1ccc(Cl)cc1N
inactive: Potency [1] | Potency [2] | Potency [3] | Potency [4] | Potency [5] | Potency [6] | Potency [7] | Potency [8]

CCNc1nc(N)nc(Cl)n1
inactive: Potency [1] | Potency [2] | Potency [3] | Potency [4] | Potency [5] | Potency [6] | Potency [7] | Potency [8]

COc1ccc(C(=O)NCc2ccc(OCCN(C)C)cc2)cc1OC
inactive: Potency [1] | Potency [2] | Potency [3] | Potency [4] | Potency [5] | Potency [9] | Potency [8]

O=C(O)c1ccc(O)cc1O
inactive: Potency [1] | Potency [2] | Potency [3] | Potency [4] | Potency [5] | Potency [6] | Potency [7] | Potency [8]

C=C(C)C(=O)OCCC(F)(F)C(F)(F)C(F)(F)C(F)(F)C(F)(F)C(F)(F)F
inactive: Potency [1] | Potency [2] | Potency [3] | Potency [4] | Potency [5] | Potency [6] | Potency [7] | Potency [8]

CC(O)Cn1cnc2c1c(=O)n(C)c(=O)n2C (configuration not stated)
inactive: Potency [1] | Potency [2] | Potency [3] | Potency [4] | Potency [5] | Potency [8]

Nc1nc(-c2ccc([N+](=O)[O-])cc2)cs1
inactive: Potency [1] | Potency [2] | Potency [3] | Potency [4] | Potency [5] | Potency [6] | Potency [7] | Potency [8]

CCOCCC(=O)OCC
inactive: Potency [1] | Potency [2] | Potency [3] | Potency [4] | Potency [5] | Potency [8]

Cc1cccc2sc(N)nc12
inactive: Potency [1] | Potency [2] | Potency [3] | Potency [4] | Potency [5] | Potency [6] | Potency [7] | Potency [8]

CCOC(=O)C(C)O (configuration not stated)
inactive: Potency [1] | Potency [2] | Potency [3] | Potency [4] | Potency [5] | Potency [9] | Potency [8]

CC(=O)NCCO
inactive: Potency [1] | Potency [2] | Potency [3] | Potency [4] | Potency [5] | Potency [6] | Potency [7] | Potency [8]

CCCCOC(=O)CCCCC(=O)OCCCC
inactive: Potency [1] | Potency [2] | Potency [3] | Potency [4] | Potency [5] | Potency [6] | Potency [7] | Potency [8]

CCCC(=O)OC(=O)CCC
inactive: Potency [1] | Potency [2] | Potency [3] | Potency [4] | Potency [5] | Potency [6] | Potency [7] | Potency [8]

CCCCCCOC(=O)CCCCC
inactive: Potency [1] | Potency [2] | Potency [3] | Potency [4] | Potency [5] | Potency [6] | Potency [7] | Potency [8]

C=C(C)c1ccccc1
inactive: Potency [1] | Potency [2] | Potency [3] | Potency [4] | Potency [5] | Potency [6] | Potency [7] | Potency [8]

Cc1cc(CCC(=O)OCCOCCOCCOC(=O)CCc2cc(C)c(O)c(C(C)(C)C)c2)cc(C(C)(C)C)c1O
inactive: Potency [1] | Potency [2] | Potency [3] | Potency [4] | Potency [5] | Potency [6] | Potency [7] | Potency [8]

CC(=O)N[C@@H](Cc1ccc(O)cc1)C(=O)O
inactive: Potency [1] | Potency [2] | Potency [3] | Potency [4] | Potency [5] | Potency [6] | Potency [7] | Potency [8]

Cc1ccc(S(=O)(=O)NC(=O)NC2CCCCC2)cc1
inactive: Potency [1] | Potency [2] | Potency [3] | Potency [4] | Potency [5] | Potency [6] | Potency [7]

CCCCCCCCCCCCCOC(=O)CCSCCC(=O)OCCCCCCCCCCCCC
inactive: activation [1] -0.464% [at 19 µM] | activity, negative = inhibition [2] -0.0397% [at 19 µM] | activity change, negative = cytotoxicity [3] -0.499% [at 19 µM] | activity change, negative = cytotoxicity [4] 4.18% [at 19 µM] | activity change, negative = cytotoxicity [5] 3.4% [at 19 µM] | cAMP activity change [6] -3.33% [at 18.9 µM, hits give high values] | activity change, negative = inhibition [7] -0.382% [at 19 µM]

CCC(=O)OCc1ccc(OC)cc1
inactive: Potency [1] | Potency [2] | Potency [3] | Potency [4] | Potency [5] | Potency [6] | Potency [7] | Potency [8]

Cc1cccc(C)c1NC(=O)c1cc(S(N)(=O)=O)c(Cl)cc1O
inactive: Potency [1] | Potency [2] | Potency [3] | Potency [4] | Potency [5] | Potency [6] | Potency [7] | Potency [8]

CC1CCc2nccnc21 (configuration not stated)
inactive: Potency [1] | Potency [2] | Potency [3] | Potency [4] | Potency [5] | Potency [8]

CCCCCCCCCCCCCCCCCC(=O)OCC(CC)CCCC (configuration not stated)
inactive: Potency [1] | Potency [2] | Potency [3] | Potency [4] | Potency [5] | Potency [6] | Potency [7] | Potency [8]

CC12CC3CC(C)(C1)CC(N)(C3)C2
inactive: Potency [1] | Potency [2] | Potency [3] | Potency [4] | Potency [5] | Potency [6] | Potency [7] | Potency [8]

O=CNNC=O
inactive: Potency [1] | Potency [2] | Potency [3] | Potency [4] | Potency [5] | Potency [6] | Potency [7] | Potency [8]
